In the library only some 2.4% were active in any assay of this set; here they are far more common.
FEN1 inh – qHTS Assay for the Inhibitors of Human Flap endonuclease 1 (FEN1). P39748. Recombinant FEN1 flap cleavage, fluorescence, 15 min. Potency, µM (titrated, usually from 114 µM), for inactives: at the top dose activity change, negative = inhibition, most hits filed as inhibitors. actives 0.35% (n = 390,000). AID 588795, 2011; note: % is set by controls: 0 for no effect and ±100 for the full control effect; nearly all actives have a fitted effect of over 65% in size
Target sequence (P39748 whole entry, looked up): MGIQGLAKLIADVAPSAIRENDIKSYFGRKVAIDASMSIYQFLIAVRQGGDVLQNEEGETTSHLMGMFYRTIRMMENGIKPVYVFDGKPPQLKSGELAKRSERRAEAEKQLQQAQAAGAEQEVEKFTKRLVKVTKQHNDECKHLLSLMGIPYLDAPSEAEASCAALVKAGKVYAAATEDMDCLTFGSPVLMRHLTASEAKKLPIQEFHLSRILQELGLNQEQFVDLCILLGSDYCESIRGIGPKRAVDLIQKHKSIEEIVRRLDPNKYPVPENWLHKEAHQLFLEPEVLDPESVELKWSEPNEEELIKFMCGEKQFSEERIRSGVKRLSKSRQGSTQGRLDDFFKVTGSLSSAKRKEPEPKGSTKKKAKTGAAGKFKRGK
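Read-out was taken twice, immediately and after 15 min, following addition of 50 nM substrate to 10 nM FEN1 that had sat with test compound for 15 min at room temperature. Curves came from a four-parameter Hill model.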
WRN inhibitor – qHTS for Inhibitors of WRN Helicase; actives 0.46% (n = 360,000); WRN helicase unwinding, fluorescent forked duplex, kinetic; Potency, µM (titrated, usually from 114 µM), without a hit: at the top dose activity change, negative = inhibition, actives largely listed as inhibitors; note: % is set by controls: 0 for no effect and ±100 for the full control effect; nearly all actives have a fitted effect of over 55% in size
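WRN at 20 nM final was preincubated with compound for 15 min at room temperature; reaction started with 100 nM forked duplex oligonucleotide carrying fluorophore and quencher plus 2 mM ATP (final). Unwinding followed kinetically by red fluorescence (ex 525/em 598 nm).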
POLH inh – qHTS for Inhibitors of Polymerase Eta; actives 1.2% (n = 390,000); recombinant Pol eta, fluorescent DNA replication assay; AID 588591, 2011; DNA polymerase eta (Homo sapiens), Q9Y253; Potency, µM (titrated, usually from 114 µM), for the others: at the top dose activity change, negative = inhibition, usual class: inhibitors; note: % is set by controls: 0 for no effect and ±100 for the full control effect
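Fluorescent replication assay: 50 nM final substrate added after a 15 min room-temperature compound preincubation with 10 nM enzyme. Signal taken at 0 min and again at 10 min.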
POLK inh – qHTS for Inhibitors of Polymerase Kappa; Potency, µM (doses to about 107 µM), inactives show at the top dose activity, negative = inhibition, actives largely listed as inhibitors; actives 0.53% (n = 400,000); purified Pol kappa, fluorescent DNA synthesis assay, 10 min; note: % is set by controls: 0 for no effect and ±100 for the full control effect
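Activity was followed as the change in fluorescence between reads at 0 and 10 min after starting the reaction with 50 nM substrate. Beforehand, 10 nM polymerase had been preincubated with compound for 15 min at room temperature.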
POLI inh – qHTS for Inhibitors of Polymerase Iota. AID 588590, 2011. Potency, µM (titrated, usually from 115 µM), without a hit: at the top dose activity, negative = inhibition, most hits filed as inhibitors. Pol iota fluorescent replication assay, 10 min. DNA polymerase iota (Homo sapiens), Q9UNA4. actives 1% (n = 390,000)
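Pol iota at 10 nM preincubated 15 min with compounds at room temperature; reaction started with fluorescent substrate, 50 nM final. Fluorescence read kinetically at 0 and 10 min; buffer-only wells as negative control.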
Pol beta inh – qHTS Assay for Inhibitors of DNA Polymerase Beta; Potency, µM (top dose mostly 114 µM), inactives show at the highest dose activity change, negative = inhibition, most hits filed as inhibitors; P06746; actives 1.3% (n = 340,000); AID 485314, 2010; Pol beta primer extension/strand displacement, fluorescence kinetic; note: % is set by controls: 0 for no effect and ±100 for the full control effect
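10 nM enzyme + cpd, 15 min RT; start with substrate 50 nM final; read 0 min and after 10 min RT. Corrected, normalized data; 4-parameter Hill curve fit.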
An asterisk follows results filed as active; ? = inconclusive; . = not tested or not shown; [ ] = another dose, or the depositor's remark. Calls come from the whole dose curve; as a rule, active = well fitted curve in the direction sought with a large enough effect; inconclusive = small, poorly fitted or top-dose-only effect, or another doubt; inactive = no such curve, though single readings can be large; an effect the other way counts as inactive or inconclusive. Potency is the fitted concentration of half-maximal effect.

SMILES	FEN1 inh	WRN inhibitor	POLH inh	POLK inh	POLI inh	Pol beta inh
Cc1cc(C)n2nc(C(=O)N/N=C/c3ccccc3Cl)nc2n1	-1%	3%	0%	-2%	43%	22%
CCN(CCO)c1ncnc2c1sc1nc(C(C)C)c3c(c12)CC(C)(C)OC3	2%	-8%	-10%	-18%	?	18%
O=C(O)CN1C(=O)c2ccc(Oc3cccc4c3C(=O)N(CC(=O)O)C4=O)cc2C1=O	-20%	-7%[57.1 µM]	79µM*	-7%	17%	-23%
Cc1ccc(-n2ncc(C(=O)N3CCN(c4cc(Cl)ccc4C)CC3)c2C2CCN(C(=O)OC(C)(C)C)CC2)cc1	-3%	.	-1%	-13%	-8%	-22%
Nc1c(N=Nc2ccc([N+](=O)[O-])cc2)c(S(=O)(=O)O)cc2cc(S(=O)(=O)O)c(/C=C/c3ccccc3)c(O)c12	11µM*	.	.	32µM*	25µM*	.
Cn1c(=O)c2cc(C(=O)Nc3cccc(C#N)c3)sc2c2ccccc21	26%	.	-10%	-2%	6%	4%
CC(/C=N/Nc1ccc2nncn2n1)=C\c1ccccc1	?	-4%[11.6 µM]	79µM*	-5%	-4%	?
CCOC(=O)c1ccccc1NC(=O)N1CCOc2ccc(Cl)cc21	19%	.	-17%	-22%	?	5%
CSc1sccc1/C=C(/C#N)C(=O)c1ccco1	?	50µM*	?	-35%	?	-11%
CCC[N+](C)(C)c1ccc(/C=C/c2ccnc3ccccc23)cc1	32µM*	.	.	?	?	.
CC(=O)c1cccc(NC(=O)Nc2nnc(N3CCCC3)s2)c1	10%	.	-9%	-18%	11%	6%
Cc1cc(-c2ccccc2C(=O)O)on1	0%	6%	-1%	-11%	-9%	11%
CC1CCCC(C)N1/N=C/c1ccc(O)c(O)c1 (stereo unspecified)	4%	-4%[11.6 µM]	?	40µM*	?	2.2µM*
CCc1ccccc1N1CC(C(=O)Nc2cc(S(=O)(=O)N3CCCC3)ccc2Cl)CC1=O (stereo unspecified)	-9%	-34%	16µM*	?	50µM*	.
CCN1C(=O)/C(=C\c2ccc(-c3cccc(C(=O)OC)c3)o2)SC1=Nc1ccc(C(=O)O)cc1	.	.	.	.	.	-22%
O=C(Cc1cccs1)NC1C(=O)N2C(C(=O)[O-])=C(C[n+]3ccccc3)CSC12 (stereo unspecified)	.	.	.	3.5µM*	.	.
O=c1oc2cc(O)ccc2c2oc3cc(O)ccc3c12	40µM*	?	?	?	?	35µM*
CCOC(=O)c1c(C=O)c(C)n(Cc2ccc(Cl)cc2)c1C	?	0%	-1%	-10%	3%	-11%
O=C(NCCc1ccc(Cl)cc1)c1cccn1-c1nnc(N2CCCC2)s1	-2%	.	-11%	4%	19%	-8%
CCCCCCCCCCCCCCCC[n+]1ccc(C)c2ccccc21	79µM*	.	.	-20%	-2%	.
COc1cccc(CNC(=O)CCn2c(=O)c3cccn3c3cccnc32)c1OC	14%	.	-12%	-16%	16%	-2%
O=S(=O)(c1ccc(Cl)cc1)N1CCCC(c2nc(-c3ccc(F)cc3)no2)C1 (stereo unspecified)	-13%	-2%	-16%	8%	8%	.
CC1=C(C(=O)Nc2cccc(C(F)(F)F)c2)C2(CCCCCC2)OC1=O	-8%	.	-8%	-8%	-9%	?
Oc1cccc(O)c1O	.	.	.	3µM*	.	.
Cn1cnc([N+](=O)[O-])c1S(=O)(=O)Oc1ccc(Cl)cc1	-11%	35µM*	2%	3%	?	.
SMILES	FEN1 inh	WRN inhibitor	POLH inh	POLK inh	POLI inh	Pol beta inh
CC(C)(C)c1ccc(C(=O)Nc2ccc(C(=O)OCc3cc(=O)n4ccsc4n3)cc2)cc1	-2%	.	-6%	-7%[60.1 µM]	16%	29%
COCCn1c(=O)cnc2cnc(N3CCNCC3)nc21	.	.	.	0%[60.1 µM]	.	.
Cc1ccccc1CSCC(=O)NC(=O)NCc1ccco1	-22%	?	?	?	32µM*	11µM*
CCCOc1ccc(-c2nc(SCc3ccccc3)[nH]c(=O)c2C#N)cc1OC	-5%	-24%	-3%	-7%	35%	50µM*
O=C(Nc1ccc2c(c1)C(=O)NC2=O)c1cccc(C(F)(F)F)c1	-2%	-12%	-8%	-23%	?	79µM*
COc1ccccc1CN1CC2(CCN(C(=O)c3ccncc3)CC2)C1	.	.	.	-5%[60.1 µM]	.	.
Cc1ccc(/C=C/C(=O)OCC(=O)NC(=O)NCc2ccco2)cc1	15%	-4%[11.6 µM]	50µM*	-45%	?	.
CCCCCCCN(c1ccccc1)C1C[C@H]2CCCC(=O)N3CC[C@@H](C1)[C@@H]23 (stereo partly specified)	10%	.	.	-6%	27%	.
O=C(NCc1ccc2c(c1)OCO2)c1ccc2c(c1)N(Cc1ccc(F)cc1)C(=O)c1ccccc1S2=O (stereo unspecified)	-12%	.	-7%	-28%	-6%	0%
CCOC(=O)COc1ccc(Br)cc1/C=C/c1[nH]c(=O)[nH]c(=O)c1[N+](=O)[O-]	?	-6%[11.6 µM]	45µM*	-9%	?	56µM*
O=C(CSc1ncccn1)NC(=O)NCc1ccco1	2%	4%[11.6 µM]	-11%	-14%	79µM*	?
O=C(CCC(=O)N1CCN(c2ccccn2)CC1)c1cccs1	0%	-23%	-19%	-7%	4%	.
C=C/C(C)=C/CC1C(=C)CCC2C(C)(C(=O)O)CCCC12C (stereo unspecified)	?	?	7.1µM*	16µM*	?	?
COc1cc2c(NC3CCN(C)CC3)nc(N3CCCCC3)nc2cc1OCCCN(C)C	25µM*	.	.	?	40µM*	.
C=CC#CC[N+]1(CC#Cc2ccccc2)CCOCC1	18µM*	22µM*	35µM*	?	?	4%
CC(Oc1ccc(F)cc1)C(=O)Nc1cc(-c2ccc(F)c(F)c2)no1 (stereo unspecified)	4%	.	.	1%	19%	-24%
O=C1OCCC1Sc1nc2ccccc2c(=O)n1Cc1ccc(F)cc1 (stereo unspecified)	-8%	-11%	?	-29%	?	25µM*
COc1cc(/C=N/NC(=O)c2sc(N)c(C#N)c2C)cc(Br)c1O	-3%	-44%	?	-24%	?	-14%
COc1ccccc1C(=O)CC(=O)c1ccccc1	-11%	-9%	-3%	-12%	1%	-4%
